This is one part of a sample in which hits are shown more often than they occur.
PKA kinase inh – inhibitors of human protein kinase A. PKA Kemptide phosphorylation, Kinase-Glo ATP luminescence. 65,000 compounds, 0.1% hits. inhibition, % at 6 µM;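 active means inhibition above the screen-wide mean inhibition plus 3 SD, cut at about 21% in these data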
ROCK2 blocker – blocks human Rho kinase 2 activity. purified ROCK2, Kinase-Glo ATP depletion luminescence. inhibition, % at 6 µM. 60,000 compounds, 0.35% hits. AID 604;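 active means inhibition above the screen-wide mean inhibition plus 3 SD, cut at about 18% in these data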
hDAT+cocaine – modulates human dopamine transporter uptake under cocaine | B-score at 10 µM | Q01959 | 110,000 compounds, 1.3% hits | LLC-PK1 hDAT cells, [14C]-dopamine uptake with cocaine IC80; actives deviate in either direction;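 active means Z score or B-score, a plate-position-corrected score, falls beyond the plate's 99.7% confidence bounds, in either direction; inactive means both scores lie inside the 99.7% bounds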
D1 mod – allosteric modulators of human D1 dopamine receptor; P21728; HEK293 D1, CRE-luciferase, dopamine EC30 potentiation; actives deviate in either direction; B-score at 10 µM; 58,000 compounds, 5.9% hits; AID 641;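 active means luminescence count or its row- and column-corrected plate score outside the 99.7% band of the plate's sample wells, on either side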
Each line names hits and unclear results; the compound was inactive in the other large screens.

CCOC(=O)N1CCN(c2ncnc3c2[nH]c2ccc(OC)cc23)CC1	hDAT+cocaine 3.5
Cc1cc(C)c(NC(=O)CSc2nnc(SCC(=O)Nc3c(C)cc(C)cc3C)n2N)c(C)c1	none (no result: PKA kinase inh, ROCK2 blocker, D1 mod)
COC(=O)c1sccc1NC(=O)CSc1nnnn1-c1ccccc1C	none (no result: PKA kinase inh, ROCK2 blocker, D1 mod)
Cc1nc2ccccc2c2nc(N)nn12	none (no result: PKA kinase inh, ROCK2 blocker, D1 mod)
CC1(C)SC2[C@H](NC(=O)C(NC(=O)N3CCNC3=O)c3ccccc3)C(=O)N2C1C(=O)O (stereo not given in full)	none (no result: hDAT+cocaine)
Cc1nc(NC(=O)c2ccccc2)sc1-c1csc(Nc2ccc(Cl)cc2Cl)n1	hDAT+cocaine 2.4 (no result: PKA kinase inh, ROCK2 blocker, D1 mod)
Oc1cccc2ccc(Nc3ccccn3)nc12	D1 mod -4.1
COc1cc(NC(=O)CC2NCCNC2=O)cc(OC)c1 (stereo not given)	none (no result: PKA kinase inh, ROCK2 blocker, D1 mod)
O=C(CSc1n[nH]c(-c2ccncc2)n1)NCCc1ccccc1	none
O=C(OCc1ccc(Cl)cc1Cl)c1cccnc1Cl	hDAT+cocaine -8.6 (no result: PKA kinase inh, ROCK2 blocker, D1 mod)
COc1ccc(N2CCN(c3ncnc4c3[nH]c3ccccc34)CC2)cc1	none (no result: PKA kinase inh, ROCK2 blocker, D1 mod)
CCCCNc1ncnc2c1cnn2-c1ccccc1	D1 mod -3.6
C=C1CCN([C@H](C(=O)NCc2ccco2)C(C)C)S(=O)(=O)c2ccccc21	none (no result: PKA kinase inh, ROCK2 blocker, D1 mod)
CCOC(=O)c1c(C)c(C(=O)N2CCc3ccccc3C2)c(C)n1CC	hDAT+cocaine 2.5
CCN1CCN(Cc2nc3c(c(=O)n(C)c(=O)n3C)n2CCc2ccccc2)CC1	hDAT+cocaine -3
CCN(CC)c1ccc2cc(NC(=O)CCC(=O)O)c(=O)oc2c1	D1 mod -7.7
COc1ccc(-c2nnn(CC(=O)N(CC(=O)NC3CCCC3)c3cccc(C)c3)n2)cc1OC	hDAT+cocaine 2.8
CCn1c(=N)n(CCO)c2ccccc21	D1 mod -4.1
CCCCNc1ncnc2c1cnn2-c1ccc(Cl)cc1	none
COc1ccccc1/C=N/n1c(N)c(S(=O)(=O)c2cccs2)c2nc3ccccc3nc21	hDAT+cocaine 3.5 (no result: PKA kinase inh, ROCK2 blocker, D1 mod)
Clc1ccc(-n2ncc3c(N4CCCCCC4)ncnc32)cc1	D1 mod -8.6
CCc1ccc2nc(SCC(=O)N3CCCCC3)c(C#N)cc2c1	none (no result: PKA kinase inh, ROCK2 blocker, D1 mod)
CN(C)S(=O)(=O)c1ccc(NC(=O)c2c(F)cccc2Cl)cc1	none (no result: PKA kinase inh, ROCK2 blocker, D1 mod)
COc1ccccc1OCc1ccc(C(=O)NCC2CCCO2)o1 (stereo not given)	none (no result: PKA kinase inh, ROCK2 blocker, D1 mod)
Nc1nncn1C(=O)c1cccs1	hDAT+cocaine 2.8
CCC1CCCCN1CCCNC(=O)c1cn(CC(C)C)c(=O)c2cc(OC)c(OC)cc12 (stereo not given)	hDAT+cocaine -7.2 (no result: ROCK2 blocker)
COc1ccc(CCC(=O)Nc2nc3c(s2)CN(C)CC3)cc1OC	ROCK2 blocker 109
O=[N+]([O-])c1ccccc1CNC(Cc1ccccc1)c1ccccc1 (stereo not given)	none (no result: PKA kinase inh, ROCK2 blocker, D1 mod)
O=S(=O)(c1ccccc1C(F)(F)F)N1CCC(n2cnc3ccccc32)CC1	hDAT+cocaine 2.7 (no result: PKA kinase inh, ROCK2 blocker, D1 mod)
Cc1cc(S(=O)(=O)N2CCN(Cc3ccc4c(c3)OCO4)CC2)cc(C)c1N1CCCC1=O	D1 mod -4.6
CCCCNC(=O)C1CC(c2c(Cl)cccc2Cl)=NO1 (stereo not given)	none (no result: PKA kinase inh, ROCK2 blocker, D1 mod)
CCOC(=O)c1c(C)c(C(=O)NCc2cccs2)c(C)n1CC	hDAT+cocaine 2.8
COc1ccc(C(=O)CN2C(=O)NC(C)(c3ccccc3)C2=O)cc1OC (stereo not given)	none (no result: PKA kinase inh, ROCK2 blocker, D1 mod)
COc1ccc(CCNC(=O)C2CCN(c3ccc(N4CCOCC4)nn3)CC2)c(OC)c1	none (no result: PKA kinase inh, ROCK2 blocker, D1 mod)
COc1ccc(CCn2c(N)c(S(=O)(=O)c3cccs3)c3nc4ccccc4nc32)cc1OC	none (no result: ROCK2 blocker)
Cc1ccccc1C(=O)c1cccn1CC(=O)NCc1ccc2c(c1)OCO2	none (no result: PKA kinase inh, ROCK2 blocker, D1 mod)
CCOC(=O)C1CCCCN1Cc1cc(OC)ccc1OC (stereo not given)	none (no result: PKA kinase inh, ROCK2 blocker, D1 mod)
CCOC(=O)N1CCN(c2ncnc3c2[nH]c2ccc(F)cc23)CC1	none (no result: PKA kinase inh, ROCK2 blocker, D1 mod)
CCOC(=O)N1CCN(C(c2ccc(C)cc2)c2sc3nc(C)nn3c2O)CC1 (stereo not given)	none
C#CCOCCOCCOCCNc1nc(N2CCN(C(=O)C([C@@H](C)CC)n3cc(C(N)Cc4ccc(O)cc4)nn3)CC2)nc(N2CCN(C(=O)[C@H](CCC(=O)O)n3cc(C(N)Cc4ccc(O)cc4)nn3)CC2)n1 (stereo not given in full)	none (no result: PKA kinase inh, ROCK2 blocker, D1 mod)
CCC1CC(CSc2ncn[nH]2)OC1=O (stereo not given)	none (no result: PKA kinase inh, ROCK2 blocker, D1 mod)
N#CC1=C(N)c2ccccc2CC12CCCCC2	none (no result: PKA kinase inh, ROCK2 blocker, D1 mod)
COc1ccc(-n2ncc3c(N4CCCCC4)ncnc32)cc1	D1 mod -7.1
O=C(NCc1ccccc1)C1=C[C@@H](C2CCCCC2)C[C@@H](OCCCCO)O1	none (no result: PKA kinase inh, ROCK2 blocker, D1 mod)
Cc1c(Br)c([N+](=O)[O-])nn1CC(=O)NCc1cccs1	none (no result: PKA kinase inh, ROCK2 blocker, D1 mod)
CC1=C(C(=O)OCC2CCCO2)C(c2ccc(C)o2)C2=C(CC(c3ccc(F)cc3)CC2=O)N1 (stereo not given)	D1 mod -3.1
COC(=O)Cn1cnc2ccccc2c1=O	none (no result: PKA kinase inh, ROCK2 blocker, D1 mod)
CCOC(=O)C1CCN(c2nc3ccccc3nc2C(C#N)C(=O)OC(C)C)CC1 (stereo not given)	none
CO/N=C/C(C#N)c1ncc(C(F)(F)F)cc1Cl (stereo not given)	hDAT+cocaine -2.5 (no result: PKA kinase inh, ROCK2 blocker, D1 mod)
Cc1ccnc(NC(=O)CCCOc2cc(=O)n(C)c3ccccc23)c1	D1 mod -3.3
O=C(Cn1c(=O)c2c(ncn2C2CCCC2)n(Cc2ccccc2)c1=O)N1CCc2ccccc21	D1 mod -4.8
CCOC(=O)N1CCC(Nc2ccc3nnc(-c4ccccc4)n3n2)CC1	D1 mod -3
Cc1ccc(C(C(=O)NC(C)(C)C)N(CC2CCCO2)C(=O)Cn2nnc(-c3ccc(C)o3)n2)cc1 (stereo not given)	D1 mod -4.2
O=C(NC(NC(=S)Nc1ccccc1C(=O)O)C(Cl)(Cl)Cl)c1cccc([N+](=O)[O-])c1 (stereo not given)	hDAT+cocaine -7.4 (no result: PKA kinase inh, ROCK2 blocker, D1 mod)
CCCN1C(=O)c2cc(C(=O)NCc3cccs3)ccc2C1O (stereo not given)	none
CCN(CC)C(=O)CSc1nc2ccccc2c(=O)n1-c1ccccc1OC	hDAT+cocaine 1.9 (no result: D1 mod)
O=C1C2C3CC(C(Br)C3Br)C2C(=O)N1c1ccccn1 (stereo not given)	hDAT+cocaine -7.9 (no result: PKA kinase inh, ROCK2 blocker, D1 mod)
O=C(C1CCCCC1)N1CCCC(c2nc3c(nnn3Cc3ccccc3)c(=O)[nH]2)C1 (stereo not given)	hDAT+cocaine 2.4 (no result: D1 mod)
O=C(Nc1cc(Cl)ccc1Cl)c1ccc(OC(=O)c2ccco2)cc1	none (no result: PKA kinase inh, ROCK2 blocker, D1 mod)
Nc1nc(CSCCO)nc(Nc2ccccc2)n1	none (no result: PKA kinase inh, ROCK2 blocker, D1 mod)
COc1ccccc1N1CCN(CC(=O)Nc2cc(C)nn2-c2nc(C)cc(C)n2)CC1	D1 mod 4.8 (no result: ROCK2 blocker, hDAT+cocaine)
COCCOC(=O)C1=C(C)Nc2nc(C)nn2C1c1ccc(F)cc1 (stereo not given)	none
COC(=O)CCC(=O)OC1(C)C(=O)C=C2C=C(C3CC3)N(CC3CC3)C=C2C1=O (stereo not given)	none (no result: PKA kinase inh, ROCK2 blocker, D1 mod)
C=C1CCN(c2ccc(C(=O)NCCC)cc2[N+](=O)[O-])CC1	none (no result: PKA kinase inh, ROCK2 blocker, D1 mod)
CC(=O)Nc1ccc(S(=O)(=O)N(Cc2ccco2)CC2CCCO2)cc1 (stereo not given)	none (no result: hDAT+cocaine)
CC(C)n1c(SCC(=O)Nc2ccccc2N2CCOCC2)nc2c1c(=O)n(C)c(=O)n2C	none (no result: PKA kinase inh, ROCK2 blocker, D1 mod)
CC(=O)c1ccc(N2CCN(c3ccc(S(=O)(=O)N4CCN(C)CC4)cn3)CC2)cc1	none (no result: PKA kinase inh, ROCK2 blocker, D1 mod)
Cc1c(C(=O)N2CC(C)OC(C)C2)sc2nc(-c3ccc(F)cc3)cn12 (stereo not given)	D1 mod -3 (no result: hDAT+cocaine)
CCOc1ccc(N(C(C)C(=O)NCc2ccco2)S(C)(=O)=O)cc1 (stereo not given)	none (no result: PKA kinase inh, ROCK2 blocker, D1 mod)
CC(C)(C)OC(=O)N1CCC(c2c(C(=O)O)cnn2-c2ccccc2)CC1	none

From PubChem
